Drawing on PubChem BioAssay AID1671448 (Corson Lab, School of Medicine, Indiana University, 2021), this text covers outcome for 65 compounds.

The campaign covered roughly 20,000 compounds. About 660 (3.3%) were called active.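 How the source made its calls: active means enzyme reaction rate more than 3 SD below the solvent-only control wells on the same plate; inactive means the rest.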 For the sample, actives were picked, then their nearest neighbours and some compounds at random.

For the experiment, the target named is Ferrochelatase, mitochondrial (Homo sapiens) (UniProt P22830). Nature of the experiment: FECH heme synthesis enzyme blockers – biochemical, purified FECH, Ni-mesoporphyrin absorbance, primary screen (AID 1671448). The conditions noted are these: Ni-mesoporphyrin absorbance 550 nm, screened at 10 µM (by protocol).
Ferrochelatase, mitochondrial (Homo sapiens), sequence (P22830 whole entry, looked up): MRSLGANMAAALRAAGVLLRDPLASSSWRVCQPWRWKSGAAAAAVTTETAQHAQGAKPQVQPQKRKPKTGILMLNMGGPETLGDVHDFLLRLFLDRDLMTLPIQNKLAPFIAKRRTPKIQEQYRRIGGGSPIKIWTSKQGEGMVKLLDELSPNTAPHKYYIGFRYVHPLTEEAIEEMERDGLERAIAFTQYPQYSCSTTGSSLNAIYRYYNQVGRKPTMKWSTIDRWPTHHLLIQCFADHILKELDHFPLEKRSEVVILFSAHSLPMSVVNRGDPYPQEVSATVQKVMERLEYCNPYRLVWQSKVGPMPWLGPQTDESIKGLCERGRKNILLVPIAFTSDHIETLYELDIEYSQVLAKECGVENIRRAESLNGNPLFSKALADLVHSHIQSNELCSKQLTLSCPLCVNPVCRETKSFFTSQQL
Regarding `Cc1cccc(CN2CCCN(CC(=O)Nc3ccc(Cl)cc3)S2(=O)=O)c1`, the outcome was inactive. With `COc1cccc(CN2CC(=O)N(Cc3cccc(C(F)(F)F)c3)c3ccccc3S2(=O)=O)c1` the entry was “inactive”; with `Cc1ccc(C)c(N2C(=O)N(Cc3cc(F)cc(F)c3)c3ccccc3S2(=O)=O)c1`, “active”. For `O=C1CN(Cc2c(F)cccc2Cl)S(=O)(=O)c2ccccc2N1Cc1ccccc1`, the compound was classed as inactive.

Consider `COc1ccc(NC2=NC(C(=O)Nc3cc(OC)ccc3OC)CC(=O)N2)cc1` (stereo not given), for which the compound was classed as inactive. With `O=S(=O)(NCCn1c(-c2ccccc2)nc2cccnc21)c1ccc(C2CCCCC2)cc1` the entry was “inactive”; with `CN(CCC1CCCCO1)C(=O)c1ccc(CSc2ncn[nH]2)o1` (stereo not given), “inactive”; with `Cc1ccc(-c2ccnc(NCc3cnn4ccccc34)n2)c(C)n1`, “inactive”. With `Cn1c(=O)n(CC(=O)NCc2cccs2)c(=O)c2cnc(-c3ccccc3)nc21` the entry was “inactive”.

`Cc1cc(C)c(-c2c(-c3ccccc3)ncn2CCOCCO)c(C)c1`: the outcome was inactive. With `Cc1ccc(OCC(=O)Nc2cc(C)nn2-c2ncnc3c2cnn3-c2cccc(C)c2C)cc1` the entry was “inactive”; with `Cc1cc(C)n(CCNC(=O)c2cc(-c3ccccc3)n[nH]2)c(=O)n1`, “inactive”. Regarding `O=C1CC(c2cccnc2)c2cnn(CC3CC3)c2N1` (stereo not given), the compound was called inactive. With `Cc1nc(C(C)C)sc1CNC(=O)c1cn(CC2CCCNC2)nn1` (stereo not given), the compound was called inactive.

Regarding `CC(C)c1nc(CN(C)C(=O)c2cnn3ccn(C)c23)cs1`, the compound was classed as inactive. In the case of `OCc1csc(N2CCC(CO)(Cc3ccccc3Cl)CC2)n1`, the outcome was inactive.

For `Cc1cccc(CNC(=O)N2CCN(Cc3nc4cccnc4n3-c3ccc(F)cc3)CC2)c1`, the call was inactive.

Regarding `COCCNC(=O)Cn1c(C(=O)OC)cc2ccsc21`, the call was inactive. For `Cc1cccc(Cn2c(=O)c3cnc(-c4ccncc4)nc3n(C)c2=O)c1` the value was “inactive”.

With `Cc1cc2cc(C(=O)NCCSCc3nc[nH]c3C)ccc2o1`, the compound was called inactive.

In the case of `CCOC(=O)c1cccc(Nc2cc(-c3ccc(C)cc3)nc(C)n2)c1`, the call was inactive.

Regarding `CCOc1ccc(S(=O)(=O)NCCn2c(-c3ccccc3)nc3cccnc32)cc1`, the compound was classed as inactive. For `CCN(CC)CCNc1nc(Nc2cccc(C)c2)c2cnn(-c3ccccc3)c2n1` the value was “inactive”; for `COCCNC(=O)C1(C)Cn2c(cc3ccsc32)C(=O)N1c1ccc(OC)cc1` (stereo not given), “inactive”.

Take `CCCc1c(C)nc2ncnn2c1Sc1ccccc1NC(=O)c1cccs1`: the call was inactive. On to `CCOc1ccc(-c2nc(Cn3c(=O)c4cnc(-c5ccc(OC)cc5)nc4n(C)c3=O)c(C)o2)cc1`, for which the compound was classed as inactive.

Turning to `Cc1ccsc1CN(C)C(=O)c1ccc(-c2ncn[nH]2)cc1`, the call was inactive.

As to `O=C(c1ccncc1)N1CC[C@@H](c2ccc3ccccc3c2)[C@H](O)C1`, the outcome was inactive. Turning to `Cc1cccc(NCc2cc(=O)n3[nH]c(-c4ccc(C(C)(C)C)cc4)nc3n2)c1`, the result was inactive. For `CCc1c(C)nc2ncnn2c1Sc1ccc(NC(=O)Nc2cccc(C)c2C)cc1` the value was “inactive”. For `CCCC(=O)NC1CC(=O)N(c2ccc(OCC)cc2)C1` (stereo not given) the value was “inactive”; for `CCCc1cc(=O)n2[nH]c(CNc3ccc(C)cc3C)nc2n1`, “inactive”; for `O=C(CN1CCCN(Cc2cccc(F)c2)S1(=O)=O)Nc1ccc(Br)cc1`, “inactive”. For `O=C1CN(S(=O)(=O)c2cc(C(=O)N3CCCC3)cs2)c2ccccc2N1` the value was “inactive”; for `CCc1cc(Sc2ccccc2NC(=O)Cc2ccccc2)n2nc(C)nc2n1`, “inactive”.

On to `COc1cccc2c1OCC(CN1CCC(O)(c3ccc(C)cn3)CC1)=C2`, for which the call was inactive. With `CCOc1c(N2CCc3ccccc3C2)c(=O)c1=O` the entry was “inactive”; with `Cc1cc(C)n(CCC(=O)N(Cc2ccccc2C)CC2CCCO2)c(=O)n1` (stereo not given), “inactive”; with `CCc1nc(C)sc1CNC(=O)[C@H](N)CC(C)C`, “inactive”.

Consider `CCN(CC)c1nc(Nc2ccc(C)cc2)c2cnn(-c3ccccc3)c2n1`, for which the compound was called inactive. With `COc1ccc(C(=O)N(Cc2nc3nc(C)cc(C)n3n2)c2ccc(F)cc2)cc1` the entry was “inactive”; with `Cc1nn(C)cc1-c1c(-c2ccccc2)ncn1CCNC(=O)c1ccncc1`, “inactive”. Turning to `Cc1cc(Sc2ccc(NC(=O)Nc3ccc(F)c(Cl)c3)cc2)n2ncnc2n1`, the result was inactive. With `CC(C)CNc1nc(Nc2ccc(Cl)cc2)c2cnn(-c3ccccc3)c2n1` the entry was “inactive”; with `CC(C)c1nccn1Cc1nc2ccccc2c(=O)[nH]1`, “inactive”; with `CC(C)CCNC(=O)c1nc[nH]c1C(=O)NCC(C)(C)C`, “inactive”. With `Cc1nnnn1CCCN1CCC(Cc2cccc(C(=O)O)c2)CC1` the entry was “inactive”; with `COc1ccccc1-c1nc(Cn2c(=O)c3cnc(-c4ccc(Cl)cc4)nc3n(C)c2=O)c(C)o1`, “inactive”. With `COc1ccc(N2C(=O)CCS2(=O)=O)cc1S(=O)(=O)Nc1ccc(C(C)C)cc1` the entry was “inactive”; with `Cc1cc(C)cc(C(=O)NCCn2c(-c3ccccc3)nc3cccnc32)c1`, “inactive”. With `Cc1ccnc(C(NC(=O)c2ccccc2-n2cncn2)C2CC2)c1` (stereo not given), the compound was called inactive. With `CC(C)c1c(-c2ccccc2)ncn1CC(=O)N1CCNCC1` the entry was “inactive”. With `COC(C)(C)Cn1ccnc1-c1ccc(Oc2ncccn2)cc1` the entry was “inactive”. With `O=C(NCc1ccccc1)c1nc[nH]c1C(=O)NCc1cccc(C(F)(F)F)c1` the entry was “active”.

Consider `CCCn1ccnc1C1CC(=O)Nc2c1c(C(C)C)nn2-c1ccccc1` (stereo not given), for which the call was inactive. With `CCc1c(C)nc2ncnn2c1Sc1ccc(NC(=O)c2cc(OC)cc(OC)c2)cc1` the entry was “active”; with `Cc1cccc(-c2ncc(CNCCNC(=O)c3ccccc3Cl)cn2)c1`, “inactive”. In the case of `Cc1cc(C)cc(Nc2nc(N3CCOCC3)nc3c2cnn3-c2ccccc2)c1`, the compound was called inactive. With `COc1ccccc1NC(=O)CN1CCN(Cc2ccccc2C)S1(=O)=O`, the result was inactive. With `CCOC(=O)CCc1c(C)nc2nc(CNc3ccccc3F)[nH]n2c1=O` the entry was “active”. Regarding `Cc1ccc(-c2ccnc(-c3ccc(CCC(=O)O)cc3)n2)c(C)n1`, the call was inactive. For `CCCSc1ncc(CN2CCC3(CCC(=O)N(C)CC3)CC2)cn1` the value was “inactive”. Regarding `CCOC1CCN(Cc2cc3cc4c(cc3[nH]c2=O)CCC4)CC1`, the outcome was inactive. For `Cc1ccc(C(=O)Nc2nc3n(n2)C(c2ccccc2)C=C(c2ccc(Cl)cc2)N3)cc1` (stereo not given), the result was inactive.

As for `CCn1ccc(-c2n[nH]c(=O)n2Cc2ccccc2F)n1`, the outcome was inactive.
